Screening results (PubChem BioAssay)
This is a sample that favours compounds with a hit; in the whole collection about 1.2% have one here.
ugtP null kill: growth inhibition of ugtP-null S. aureus, primary screen, RN4220 ugtP deletion, OD600. actives 0.54% (n = 330,000). growth inhibition, % (no concentration beside the values). 16 h; in the data active = growth inhibition above about 68%
BH1578 lux ind: inducers of Vibrio cholerae quorum light production without autoinducers, primary screen, BH1578 luxS cqsA deficient, single point. V. cholerae BH1578 lux reporter, luminescence, 6 h. activation, % at 18.7 µM. actives 0.16% (n = 350,000); in the data active = activation mostly above about 9.7%, no sharp cut-off; inconclusive = no clear call, values can overlap the other calls; inactive = mostly below about 3.7%
Mtb betalactam: beta-lactam sensitization of Mtb H37Rv, H37Rv; M. tuberculosis H37Rv growth with meropenem, percent inhibition; inhibition, % at 25 µM; actives 0.27% (n = 330,000); AID 434955, 2010; call rule not given here;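 also: growth measured after seven days incubation then overnight dye step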
Sa RN4220 lethal: growth inhibition of S. aureus RN4220, primary screen, OD600. 16 h. inhibition, % (concentration not given with the values). actives 0.33% (n = 330,000); in the data active = inhibition above about 85%
PfHsp40 yeast: rescue of yeast from PfHsp40 toxicity, primary screen, S. cerevisiae, ATP luminescence; S. cerevisiae expressing PfHsp40, growth rescue; growth rescue, % at 12.5 µM; actives 0.68% (n = 340,000); AID 504582, 2011; in the data active = growth rescue above about 28%, passing the limit was not always enough; inconclusive = no clear call, values can overlap the other calls;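 also: yeast W303a lacking pdr1 and pdr3 grown in galactose medium; growth measured after three days at 30 °C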
Numbers stand for hits; – = inactive; ? = inconclusive; · = not tested or not shown; ! = a repeat was not active.

SMILES | ugtP null kill | BH1578 lux ind | Mtb betalactam | Sa RN4220 lethal | PfHsp40 yeast
Cc1ccc(NC(=S)N/N=C/c2ccc([N+](=O)[O-])s2)cc1 | · | – | – | · | 211.2
COc1ccc(OC)c(C=Nn2c(C)nc3ccccc3c2=O)c1 | – | · | · | – | ·
NS(=O)(=O)c1ccc(-c2ccc(/C=C3\C(=O)Nc4ccccc43)o2)cc1 | · | · | – | · | ·
CCN(CC)C(=O)CSc1nc(C)cc(C)c1C#N | – | – | – | – | –
Cc1ccc(CNC(=S)NC2CCC(C(C)(C)C)CC2)cc1 (stereo unspecified) | – | – | – | – | 187.8
Cc1ccc(S(=O)(=O)N2CCN(c3ncnc4scc(-c5ccc(F)cc5)c34)CC2)cc1 | 99 | – | – | 98 | –
CCCCCCCCCCCCCCCC[N+](C)(C)CC | 100 | – | – | 100 | –
O=C(NNC(=O)c1cccc2ccccc12)c1ccccc1O | – | – | – | – | 29
O=C(O)c1cc(NN=C/C=C/c2ccccc2)ccc1Cl | – | · | · | – | ·
C#CCOCCOCCOCCNc1nc(N2CCN(C(=O)C(Cc3ccc(O)cc3)n3cc(C(N)CC(C)C)nn3)CC2)nc(N2CCN(C(=O)C(CCC(=O)O)n3cc(C(N)C(C)CC)nn3)CC2)n1 (stereo unspecified) | – | · | · | – | ·
CC(C)(C)C(=O)C(Cl)C(=O)Nc1ccccc1 (stereo unspecified) | – | – | – | – | 275
Nc1c(Cl)cc(-c2[nH]c3cc(C(=O)NCCO)ccc3c(=O)c2O)cc1Cl | – | – | – | – | 43
CCn1cc(C(=O)O)c(=O)c2cc(F)c(N3CCN(C(=S)Nc4ccc(OC)cc4)CC3)cc21 | – | – | – | – | –
CCN1C(=O)C2C(c3ccc(-c4ccc5c(c4)OCO5)c(OC)c3)N3CCCC[C@@]3(C(=O)OC)C2C1=O (stereo partly specified) | – | · | · | – | ·
COC(=O)C1=C(c2ccc(OC(F)(F)F)cc2)CC2CCC1N2C(=O)NCCNC(C)=O (stereo unspecified) | – | · | · | – | ·
CCC(C)C1CN(C(CN2CCCC2CN2C(N)=NCC2Cc2ccccc2)C(C)C)C(=N)N1CCCC1CCCC1 (stereo unspecified) | 100 | · | · | 100 | ·
O=C1N(c2ccc(Cl)cc2)C(c2cccnc2)N2CCCN12 (stereo unspecified) | – | – | – | – | 287
Clc1ccc2c(c1)c1ccccc1n2CN1CCOCC1 | – | · | – | – | 31
COCc1cc(CN2CCN(C)CC2)c(O)c2ncccc12 | – | – | – | – | –
Cc1cccc(Cc2cnc(N3C(=N)SC(C)C3=O)s2)c1 (stereo unspecified) | – | – | – | 90 | –
COc1cccc(CN(C)c2nc(-c3cccs3)nc3ccccc23)c1 | – | – | – | – | –
O=C(Nc1ccccc1N(C(=O)c1ccco1)S(=O)(=O)c1cccs1)c1ccco1 | – | – | – | – | 41
Cc1cccc(C2C3C(=O)N(Cc4ccccc4)C(=O)C3[C@]3(C)C(=O)N(c4cccc(Cl)c4)C(=O)N23)c1 (stereo partly specified) | – | · | · | – | ·
CCCOc1ccc(C(CC)=NNC(=O)C2(C)CC2(Br)Br)cc1 (stereo unspecified) | – | · | · | – | ·
CSc1nc2ccc(NC(=O)c3ccco3)cc2s1 | – | – | – | – | –
SMILES | ugtP null kill | BH1578 lux ind | Mtb betalactam | Sa RN4220 lethal | PfHsp40 yeast
COc1ccc(CNC(=S)NC2CCCC2)cc1 | – | – | – | – | –
O=C(NN=Cc1ccccc1O)c1cccc2ccccc12 | – | · | · | – | ·
CCn1c(SCC(=O)Nc2oc(-c3ccccc3)c(-c3ccccc3)c2C#N)nnc1-c1ccco1 | – | – | – | – | –
O=C(c1cccc2c1-c1ccccc1/C2=N/O)N1CCCCC1 | · | – | – | · | –
Cc1ccc(C)c(-c2csc(NN=Cc3ccco3)n2)c1 | – | · | · | – | ·
CCOc1ccc(NC(=S)Nc2cc(-c3ccccc3)[nH]n2)cc1 | – | – | – | – | 105.8
O=[N+]([O-])c1ccccc1C=NNc1nc(N2CCCC2)nc(N2CCCC2)n1 | – | · | · | – | ·
CCN(CC)CCN1C(=O)C(=O)C(=C(O)c2c(C)[nH]c(C(=O)OC)c2C)C1c1ccccc1OC (stereo unspecified) | – | · | · | – | ·
C[C@]12CCC(OS(=O)(=O)O)CC1=CCC1C2CC[C@]2(C)C(=O)CCC12 (stereo partly specified) | – | · | · | – | ·
CCCCCCCCCCCC(=O)c1c(O)cccc1O | 100 | – | – | 100 | 165
COC(=O)c1ccccc1NC(=O)COC(=O)c1ccccc1N=Nc1ccc(N(C)C)cc1 | – | – | – | – | 73
O=C(NNc1ccc([N+](=O)[O-])cc1)c1ccccc1Cl | – | – | – | – | –
CCc1ccc(OCC(=O)NN=C(C)c2ccc(OC(F)F)cc2)cc1 | – | · | · | – | ·
O=C(O)/C=C\C(=O)Nc1ccccc1F | – | – | – | – | 37
CCCCn1c(SCC(=O)NCc2ccco2)nc2c1c(=O)n(C)c(=O)n2C | – | – | – | – | 45
O=C(NC1CC1)C1=CC(c2ccc(Br)cc2)CC(OCc2ccc(CO)cc2)O1 (stereo unspecified) | – | · | · | – | ·
COC1=CC(=O)C(O)=C(CCCCCCC/C=C/CCCCCCCC2=C(O)C(=O)C=C(OC)C2=O)C1=O | · | – | – | · | –
Cc1cc(C)c(O)c(CN(C)Cc2cc(Cl)cc(Cl)c2O)c1 | 86 | – | · | 100 | –
CCCn1c(N)c(C(=O)CSc2nc(C)cs2)c(=O)[nH]c1=O | – | – | – | – | 26
O=C1C(Nc2ccccc2)=C/C(=N/S(=O)(=O)c2cccs2)c2ccccc21 | · | – | – | · | 266
O=C(NC1CCSc2ccccc21)c1cccc(Br)c1 (stereo unspecified) | – | – | – | – | 94
Cc1cc2oc(=O)cc(-c3ccccc3)c2c(C)c1-c1ccc(O)cc1 | – | – | · | – | –
CCCCCCCCCCCCCCCC(O)C(N)CO (stereo unspecified) | 100.2 | – | – | 99.9 | –
Cc1cccc(NC(=O)NNC(=O)c2ccc3ccccc3c2O)c1 | – | – | – | – | 58
CCOC(=O)C1=C(N)N(c2ccccc2)C(=O)C1 | – | – | – | – | –
SMILES | ugtP null kill | BH1578 lux ind | Mtb betalactam | Sa RN4220 lethal | PfHsp40 yeast
CCCCC(=O)NN=Cc1cc([N+](=O)[O-])ccc1N1CCOCC1 | – | · | · | – | ·
CCCCn1c(NC(=O)c2ccccc2)nc2ccccc21 | – | – | – | – | 97
CCCNC(=O)c1ccc2c(=O)c(O)c(C)[nH]c2c1 | – | – | – | – | –
COc1ccc2c(c1)c1nnc(SCC(=O)N3C(C)CCCC3C)nc1n2C (stereo unspecified) | – | – | – | – | –
CCC(C(=O)NC1C(=O)N2C(C(=O)O)=C(CSc3nnc(C)s3)CSC12)c1ccccc1 (stereo unspecified) | 100 | – | · | 100 | –
Cc1cc(N2C(=O)C(O)=C(C(=O)c3ccco3)C2c2cccc(Cl)c2)no1 (stereo unspecified) | 92.2 | – | – | 96.4 | –
CC1COc2c(N3CCN(C)CC3)c(F)cc3c(=O)c(C(=O)O)cn1c23 (stereo unspecified) | 99 | – | – | 100 | –
O=C(NNC(=O)c1cccc2ccccc12)c1ccc(-c2ccccc2)cc1 | – | – | – | – | –
C=C1c2c(Cl)ccc(O)c2C(O)=C2C(=O)[C@]3(O)C(O)=C(C(N)=O)C(=O)C(N(C)C)C3C(O)C12 (stereo partly specified) | 100 | · | · | 100 | ·
